From article PMC5700166
Positions count from the first letter of the chain named.

Legend:
Test in all cases: protein-binding microarray (PBM); PBM: ~300 nM protein, 6 mM HEPES pH 7.8, 80 mM KCl, 0.5 mM EDTA, 0.5 mM EGTA, 6% glycerol, 35 ng/ul poly-dIdC, 1% milk, 1 h, room temperature; Ap Aiptasia and Nv Nematostella (sea anemones) / Co Capsaspora / Aq Amphimedon (sponge) / Dm Drosophila / Hu human; RHD is the Rel homology domain; high values mean tight binding
Details in all cases: dsDNA, one strand shown
GST-Ap-NF-kB RHD = molecular target: T1, GST-Ap-NF-kB RHD (Exaiptasia pallida (Aiptasia), UniProt A0A913YAJ5 2-422)
T1 sequence: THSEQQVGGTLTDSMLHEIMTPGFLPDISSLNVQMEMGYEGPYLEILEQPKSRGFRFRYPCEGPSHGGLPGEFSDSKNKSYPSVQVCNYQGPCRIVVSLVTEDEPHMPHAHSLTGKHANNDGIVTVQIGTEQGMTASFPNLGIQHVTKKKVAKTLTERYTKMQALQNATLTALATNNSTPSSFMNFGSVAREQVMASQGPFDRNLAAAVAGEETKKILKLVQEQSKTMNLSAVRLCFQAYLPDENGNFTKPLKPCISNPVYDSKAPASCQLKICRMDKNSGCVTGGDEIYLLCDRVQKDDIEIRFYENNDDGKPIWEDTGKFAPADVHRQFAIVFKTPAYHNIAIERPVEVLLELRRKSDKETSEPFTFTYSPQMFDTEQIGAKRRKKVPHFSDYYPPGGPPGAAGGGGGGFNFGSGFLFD

[1] = molecular target: T2, GST-Nv-NF-kB (Cys allele) (Nematostella vectensis, UniProt E5G601 2-411)
T2 sequence: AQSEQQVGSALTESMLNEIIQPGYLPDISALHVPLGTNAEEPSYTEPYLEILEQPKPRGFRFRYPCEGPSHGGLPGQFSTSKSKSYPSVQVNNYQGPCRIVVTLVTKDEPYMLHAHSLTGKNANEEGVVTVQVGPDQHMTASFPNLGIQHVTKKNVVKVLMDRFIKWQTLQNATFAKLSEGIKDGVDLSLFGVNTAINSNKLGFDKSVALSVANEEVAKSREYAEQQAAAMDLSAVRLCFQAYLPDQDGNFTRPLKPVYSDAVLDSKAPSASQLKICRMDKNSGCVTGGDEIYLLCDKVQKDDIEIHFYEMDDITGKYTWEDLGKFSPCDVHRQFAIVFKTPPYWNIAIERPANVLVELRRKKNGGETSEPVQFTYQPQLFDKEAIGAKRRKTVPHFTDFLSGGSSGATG

[2] = molecular target: T3, GST-Nv-NF-kB (Ser allele) (Nematostella vectensis, UniProt A7UNT2 2-411)
T3 sequence: T2 sequence with Q21R, C66S, S207N, E215Q, V217A, E225K, A268E, D399E

GST-Co-NF-kB = molecular target: T4, GST-Co-NF-kB (Capsaspora owczarzaki, UniProt F1ARL5 200-546)
T4 sequence: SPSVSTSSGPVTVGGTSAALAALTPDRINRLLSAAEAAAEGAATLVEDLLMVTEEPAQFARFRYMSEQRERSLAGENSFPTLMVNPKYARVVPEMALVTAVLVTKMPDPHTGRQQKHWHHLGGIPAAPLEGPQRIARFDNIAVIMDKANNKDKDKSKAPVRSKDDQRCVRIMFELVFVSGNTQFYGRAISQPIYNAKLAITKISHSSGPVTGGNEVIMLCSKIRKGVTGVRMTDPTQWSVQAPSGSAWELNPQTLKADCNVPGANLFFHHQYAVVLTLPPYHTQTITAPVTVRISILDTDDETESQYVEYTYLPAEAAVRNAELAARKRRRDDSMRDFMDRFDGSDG

GST-Dm-Relish = molecular target: T5, GST-Dm-Relish (Drosophila melanogaster, UniProt Q94527 99-473)
T5 sequence: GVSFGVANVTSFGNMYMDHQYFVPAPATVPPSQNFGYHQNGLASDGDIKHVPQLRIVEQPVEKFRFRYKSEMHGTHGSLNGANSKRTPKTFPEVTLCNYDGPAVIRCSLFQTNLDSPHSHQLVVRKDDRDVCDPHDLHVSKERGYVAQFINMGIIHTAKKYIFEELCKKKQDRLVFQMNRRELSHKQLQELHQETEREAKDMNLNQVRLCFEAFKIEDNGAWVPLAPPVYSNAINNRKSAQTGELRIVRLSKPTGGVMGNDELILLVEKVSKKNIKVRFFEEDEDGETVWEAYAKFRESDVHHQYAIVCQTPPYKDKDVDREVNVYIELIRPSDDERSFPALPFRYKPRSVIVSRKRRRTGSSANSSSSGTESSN

GST-Aq-NF-kB = molecular target: T6, GST-Aq-NF-kB (Amphimedon queenslandica, UniProt A9Y5G7 2-389)
T6 sequence: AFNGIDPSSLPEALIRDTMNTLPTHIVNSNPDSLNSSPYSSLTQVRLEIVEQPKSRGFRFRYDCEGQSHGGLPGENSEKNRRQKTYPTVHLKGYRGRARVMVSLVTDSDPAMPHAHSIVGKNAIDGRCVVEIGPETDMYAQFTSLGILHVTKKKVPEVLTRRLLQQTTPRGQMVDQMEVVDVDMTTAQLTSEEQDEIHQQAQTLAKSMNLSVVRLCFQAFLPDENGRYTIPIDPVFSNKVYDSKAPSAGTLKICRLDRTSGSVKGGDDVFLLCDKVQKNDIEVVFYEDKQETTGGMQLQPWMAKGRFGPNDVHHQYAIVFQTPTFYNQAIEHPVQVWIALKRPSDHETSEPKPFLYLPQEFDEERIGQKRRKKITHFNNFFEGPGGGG

GST-Hu-p50 = GST-Hu-p50 (Homo sapiens, UniProt P19838 7-356)
GST-Hu-p50, sequence (P19838 7-356): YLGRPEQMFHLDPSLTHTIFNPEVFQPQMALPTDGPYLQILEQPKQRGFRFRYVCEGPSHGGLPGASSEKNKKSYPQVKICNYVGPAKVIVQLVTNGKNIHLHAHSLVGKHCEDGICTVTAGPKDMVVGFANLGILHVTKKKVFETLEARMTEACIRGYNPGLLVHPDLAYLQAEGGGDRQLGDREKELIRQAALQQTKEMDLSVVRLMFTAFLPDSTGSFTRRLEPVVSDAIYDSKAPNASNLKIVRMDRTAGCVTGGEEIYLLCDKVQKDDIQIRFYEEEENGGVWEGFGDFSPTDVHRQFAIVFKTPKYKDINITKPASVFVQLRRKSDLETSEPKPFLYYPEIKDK

Sequence	binding signal (GST-Ap-NF-kB RHD) [z-score]	binding signal [1] [z-score]	binding signal [2] [z-score]	binding signal (GST-Co-NF-kB) [z-score]	binding signal (GST-Dm-Relish) [z-score]	binding signal (GST-Aq-NF-kB) [z-score]	binding signal (GST-Hu-p50) [z-score]
CCGATTAACATCAAAACTCCCCGTGATGTTAATCGGGTCTTGATTCGCTTGACGCTGCTG	7.7	6.47	6.9	5.87	7.5	6.24	5.74
CCGATTAACATCAGGGACCCCCCTGATGTTAATCGGGTCTTGATTCGCTTGACGCTGCTG	8.29	5.59	4.4	2.66	9.78	8.21	5.07
CCGATTAACATCACTGGATTCCCTGATGTTAATCGGGTCTTGATTCGCTTGACGCTGCTG	3.07	2.76	3.56	2.61	4.48	2.82	1.36
CCGATTAACATCAACGATTCCCCTGATGTTAATCGGGTCTTGATTCGCTTGACGCTGCTG	5.94	6.55	8.86	6.02	3.74	4.38	5.62
CCGATTAACATCACGAAACCCCCTGATGTTAATCGGGTCTTGATTCGCTTGACGCTGCTG	8.57	6.39	7.65	2.69	8.51	6.37	7.11
CCGATTAACATCAATTTTCCCACTGATGTTAATCGGGTCTTGATTCGCTTGACGCTGCTG	2.82	3.99	4.57	4.54	1.33	3.35	3.37
CCGATTAACATCAAGACTTTCCCTGATGTTAATCGGGTCTTGATTCGCTTGACGCTGCTG	4.06	5.48	5.59	2.92	2.82	6.09	4.12
CCGATTAACATCAAATACCCCCTTGATGTTAATCGGGTCTTGATTCGCTTGACGCTGCTG	8.01	6.1	6.79	4.41	6.19	6.04	5.85
CCGATTAACATCACCGGGAATTCTGATGTTAATCGGGTCTTGATTCGCTTGACGCTGCTG	4.62	5.1	4.74	5.5	4.57	4.34	4.01
CCGATTAACATCAATTTCCCCCATGATGTTAATCGGGTCTTGATTCGCTTGACGCTGCTG	7.52	7.6	8.86	10.7	4.97	6.34	6.86
CCGATTAACATCAAAAGTCCCCGTGATGTTAATCGGGTCTTGATTCGCTTGACGCTGCTG	8.32	8.18	7.85	4.26	9.25	7.44	6.58
CCGATTAACATCAGGGGAAGTTATGATGTTAATCGGGTCTTGATTCGCTTGACGCTGCTG	7.14	9.1	9.37	7.7	7.34	7.08	6.64
CCGATTAACATCAGAGTTTCCCCTGATGTTAATCGGGTCTTGATTCGCTTGACGCTGCTG	7.08	8.35	9.96	7.72	4.61	6.33	6.14
